In PubChem BioAssay one finds inhibition and growth inhibition data, which are given here for 40 compounds.

Values joined by “and” are separate entries in the source; they are usually repeats but may differ in a detail not shown here. Identical values can stand only once. Values without a mark were called inactive. Active and inactive are the calls of the source. How the calls were made is not given here.

One assay deals with L-lactate dehydrogenase (Plasmodium falciparum (isolate CDC / Honduras)) (UniProt Q27743). Description: PfLDH activity inhibition – cell lysate, 3D7 strain, counter-screen for P. falciparum growth inhibition project (AID 2304).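 Further: 0% = vehicle and 100% = reference inhibitor.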 To be noted: P. falciparum 3D7 crude extract, LDH APAD/NBT absorbance; at 2 µM; active compounds read high. (The purpose of a counterscreen is to sort out artefacts and off-target activity.)
Chain of L-lactate dehydrogenase (Plasmodium falciparum (isolate CDC / Honduras)) (Q27743 whole entry, looked up): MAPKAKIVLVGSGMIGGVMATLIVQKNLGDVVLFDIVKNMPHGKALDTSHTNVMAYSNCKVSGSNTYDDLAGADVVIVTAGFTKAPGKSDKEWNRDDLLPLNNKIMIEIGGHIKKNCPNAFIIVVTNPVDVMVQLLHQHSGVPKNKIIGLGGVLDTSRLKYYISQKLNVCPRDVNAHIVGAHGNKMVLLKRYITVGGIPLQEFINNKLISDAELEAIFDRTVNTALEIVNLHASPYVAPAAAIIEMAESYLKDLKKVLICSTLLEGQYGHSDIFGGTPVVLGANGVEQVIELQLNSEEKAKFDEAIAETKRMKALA
The inhibition is the drop in the measured response relative to a control, in per cent. Regarding `COc1cc(C=CC(=O)N2CCC(CN3CCC(c4c[nH]c5ccccc45)CC3)CC2)ccc1O`, the inhibition was -3%. Same read-out and setting: the same measure for `COC(=O)c1ccc(CC(C)NCC(O)c2cccc(C(F)(F)F)c2)c(Cl)c1` (centres undefined): 1%; for `Cn1cc(CN2CCC(CCOC(c3ccccc3)c3ccccc3)CC2)cn1`: -5%. On the same count and under the same terms, the same measure for `COc1cc(/C=C/C(=O)NC2CCC(CN3CCC(c4c[nH]c5ccccc45)CC3)CC2)ccc1O` (centres undefined): -8% and -2%.

Test system in the next assay: not listed separately
Description: inhibition of 3D7 malaria parasite growth – strain 3D7 (AID 2306).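 Further: 0% = DMSO wells and 100% = chloroquine plus artemisinin control wells.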 To be noted: P. falciparum 3D7 erythrocytic growth, LDH absorbance, 72 h; at 2 µM; active compounds read high.
Regarding `COc1ccc(CC(C)NCC(O)c2cccc(Cl)c2F)cc1` (centres undefined), the growth inhibition is 88% (active).

In the case of `O=C(NC1CCC(CN2CCC(c3c[nH]c4ccccc34)CC2)CC1)c1cnn(-c2ccccc2)c1-c1ccccc1Cl` (centres undefined), the growth inhibition was 95% (active).

Take `COc1ccc(OC)c([C@H](O)[C@@H](C)NCc2cc(Cl)ccc2O)c1`: the growth inhibition is 97% (active). Take `OC1(CNCc2ccccc2)CCN(CCc2c[nH]c3ccc(F)cc23)CC1`: the growth inhibition is 100% (active). Same read-out and setting: as for `CNC(=O)c1ccc2[nH]cc(C3CCN(CC4CCC(NC(=O)/C=C/c5ccccc5Cl)CC4)CC3)c2c1` (centres undefined), the figure is 100% (active); as for `CC(Cc1ccc(SC(C)C)cc1)NCC(O)c1cccc(Cl)c1` (centres undefined), 99% (active); as for `CS(=O)(=O)Nc1ccc2c(C3CCN(CC4CCN(C(=O)/C=C/c5ccc(Cl)c(Cl)c5)CC4)CC3)c[nH]c2c1`, 99% (active).

On to `COC(=O)/C=C/c1ccc(C[C@@H](C)NC[C@H](O)c2cccc(C(F)(F)F)c2)cc1`, for which the growth inhibition is 97% (active). In the case of `COCCNCc1cccc(-c2ccc(CN(C(=O)Nc3ccccc3)C3CCN(Cc4ccccc4)CC3)cc2)c1`, the growth inhibition was 101% (active). Same read-out and setting: as for `Cc1ccc(C[C@@H](C)NC[C@H](O)c2cccc(C(F)(F)F)c2)cc1`, the figure is 101% (active) and 99% (active); as for `CC[C@H]1CN2CC[C@H]1C[C@H]2[C@H](O)c1cc(-c2cccc(C)c2)nc2ccc(OC)cc12`, 100% (active); as for `CC(C)NC(=O)Cn1cc(C2CCN(CC3CCN(C(=O)/C=C/c4ccc(Cl)c(Cl)c4)CC3)CC2)c2ccccc21`, 97% (active). The same measure, in the same setting: the same measure for `Cc1ccc(C)c(N2CCN(Cc3ccccc3O)CC2)c1`: 100% (active); for `O=C(/C=C/c1ccc(Cl)c(Cl)c1)NCCCCCN1C2CCC1CC(c1c[nH]c3ccccc13)C2` (centres undefined): 98% (active). The same measure, in the same setting: the same measure for `CC(Cc1ccc(SC(C)(C)C)cc1)NCC(O)c1cccc(Cl)c1` (centres undefined): 99% (active); for `CC(C)CNCc1ccc(-c2cccc(CN(C(=O)Nc3ccccc3)C3CCN(Cc4ccccc4)CC3)c2)cc1`: 101% (active); for `C=C[C@H]1CN2CC[C@@H]1C[C@H]2[C@H](O)c1cc(-c2ccc(F)cc2)nc2ccc(OC)cc12`: 99% (active). Regarding `Cc1cccc(C(=O)Nc2ccnc(N(C)C3CCN(CC(C)C)CC3)c2)c1`, the growth inhibition is 95% (active). With `Cc1ccccc1CNCC(O)c1cccc(C(F)(F)F)c1` (centres undefined), the growth inhibition was 99% (active). On the same count and under the same terms, the same measure for `CNCCN(C)C(=O)Oc1c(Cl)c(C)nc(C)c1-c1ccc(Oc2ccc(OC(F)(F)F)cc2)cc1`: 97% (active); for `O=C(/C=C/c1ccc(Cl)c(Cl)c1)NCCC1CCC(N2CCC(c3c[nH]c4ccc(O)cc34)CC2)CC1` (centres undefined): 102% (active); for `CN(c1cc(NC(=O)c2cccs2)ccn1)C1CCN(Cc2ccccc2)CC1`: 92% (active). The same measure, in the same setting: the same measure for `O=C(C=C1c2ccccc2-c2ccccc21)NC1CCC(CN2CCC(c3c[nH]c4ccccc34)CC2)CC1` (centres undefined): 102% (active) and 99% (active); for `CC(=O)N(Cc1ccccc1-c1cccc(CNCc2ccc3c(c2)OCO3)c1)C1CCN(Cc2ccccc2)CC1`: 85% (active).

On to `CC(Cc1ccc(OCCOc2ccccc2)cc1)NCC(O)c1cccc(C(F)(F)F)c1` (centres undefined), for which the growth inhibition was 91% (active).

For `CC(=O)Nc1ccc2[nH]cc(C3CCN(CC4CCN(C(=O)/C=C/c5ccc(Cl)c(Cl)c5)CC4)CC3)c2c1`, the growth inhibition was 96% (active). The same measure, in the same setting: as for `CC(Cc1ccc(OCCCCOc2ccccc2)cc1)NCCCc1nc2ccccc2[nH]1` (centres undefined), the figure is 97% (active); as for `FC(F)(F)c1ccc(NC(=S)NC2CCC(CN3CCC(c4c[nH]c5ccccc45)CC3)CC2)cc1` (centres undefined), 100% (active) and 101% (active); as for `COc1cccc(O)c1CNCC(O)c1cccc(C(F)(F)F)c1` (centres undefined), 98% (active). As to `COc1ccc(CCNCc2ccc3nc(N)c(C)cc3c2)cc1`, the growth inhibition was 100% (active).

Take `Brc1cnc(NC2=NCCN2)c(Br)c1`: the growth inhibition was 99% (active).

For the compound `COc1ccc(C(=O)[C@H]2C[C@@H]2CN2CC=C(c3c[nH]c4ccccc34)CC2)cc1`, the growth inhibition is 95% (active). On to `Oc1ccc(CN2CCN(CCOC(c3ccc(F)cc3)c3ccc(F)cc3)CC2)cc1Cl`, for which the growth inhibition is 96% (active). The same measure, in the same setting: as for `Oc1cc2c(cc1CN1CCN(Cc3ccccc3)CC1)CCC2`, the figure is 98% (active); as for `CN(CC(=O)N1CCN(S(=O)(=O)c2cccc(Cl)c2)CC1CN1CCCC1)c1ccc(Cl)c(Cl)c1` (centres undefined), 89% (active).

For the compound `O=C(/C=C/c1ccc(Cl)c(Cl)c1)N1CCC(CN2CCC(c3c[nH]c4cc(C(F)(F)F)ccc34)CC2)CC1`, the growth inhibition was 99% (active).

With `COc1cc(C=CC(=O)N2CCC(CN3CCC(c4c[nH]c5ccccc45)CC3)CC2)ccc1O`, the growth inhibition is 82% (active). The same measure, in the same setting: the same measure for `COC(=O)c1ccc(CC(C)NCC(O)c2cccc(C(F)(F)F)c2)c(Cl)c1` (centres undefined): 99% (active). The same measure, in the same setting: as for `Cn1cc(CN2CCC(CCOC(c3ccccc3)c3ccccc3)CC2)cn1`, the figure is 99% (active); as for `COc1cc(/C=C/C(=O)NC2CCC(CN3CCC(c4c[nH]c5ccccc45)CC3)CC2)ccc1O` (centres undefined), 98% (active) and 99% (active).
